# JMJD2A Tudor inh: inhibitors of human JMJD2A Tudor domain; AID 504339; 4.4% of 390,000 active; Potency, µM (doses to about 114 µM), without a hit: top-dose activity change, negative = inhibition, most hits filed as inhibitors; AlphaScreen JMJD2A-Tudor / H3K4me3 peptide binding; O75164; note: % is set by controls: 0 for no effect and ±100 for the full control effect; nearly all actives have a fitted effect of over 50% in size
# HP1b chromo inh: HP1-beta chromodomain-methylated histone interaction inhibition; P83916; 0.56% of 390,000 active; AID 540317; Potency, µM (doses to about 114 µM), for inactives: at the top dose activity change, negative = inhibition, hits mostly inhibitors; AlphaScreen HP1-beta / biotin-H3K9me3 peptide binding; note: nearly all actives have a fitted effect of over 70% in size
# Target sequence (P83916 whole entry, looked up): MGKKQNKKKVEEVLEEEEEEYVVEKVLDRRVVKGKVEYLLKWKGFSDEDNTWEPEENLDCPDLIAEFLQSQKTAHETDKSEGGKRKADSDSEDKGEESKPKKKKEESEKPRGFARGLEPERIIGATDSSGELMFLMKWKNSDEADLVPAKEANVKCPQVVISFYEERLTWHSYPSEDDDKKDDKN
#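 AlphaScreen: HP1-beta (50 nM) preformed 30 min with biotin-H3(1-18)K9me3 peptide (50 nM) in PBS pH 7.4, 0.01% Tween-20. Compound added for 30 min at RT, then streptavidin donor/nickel chelate acceptor beads (10 ug/mL) for 30 min.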
# L3MBTL1 inh: inhibitors of human L3MBTL1 | 0.66% of 230,000 active | Potency, µM (top dose mostly 57.1 µM), inactives show at the highest dose activity, negative = inhibition, hits mostly inhibitors | AlphaScreen L3MBTL1–H3K9me1 peptide binding | AID 485360; note: % is set by controls: 0 for no effect and ±100 for the full control effect; nearly all actives have a fitted effect of over 60% in size
#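 L3MBTL1 (50 nM) pre-complexed 30 min with biotinylated H3(1-15)K9me1 peptide (75 nM), then compounds added for 30 min at room temperature; AlphaScreen streptavidin donor/nickel chelate acceptor beads (10 ug/mL final) read after 30 min dark incubation.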
# BAZ2B block: BAZ2B (human) inhibition. AlphaScreen BAZ2B-H3K14Ac peptide displacement. Potency, µM (highest dose often 114 µM), for the others: top-dose activity change, negative = inhibition, hits mostly inhibitors. 4.4% of 360,000 active. AID 504333; note: % is set by controls: 0 for no effect and ±100 for the full control effect; nearly all actives have a fitted effect of over 60% in size
#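 BAZ2B (50 nM) with biotin-H3(5-23)K14Ac peptide (50 nM) in PBS pH 7.4, 0.01% Tween-20, preformed 30 min, then compound 30 min at room temperature; top concentration 110uM. AlphaScreen streptavidin donor/nickel chelate acceptor beads (10 ug/mL final), 20 min dark, signal read.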
# Sfp PPTase inh: blocks B. subtilis Sfp PPTase activity | Q9F4F7 | Biochemical Sfp PPTase activity, qHTS | Potency, µM, for the others: largest response in the series, negative = inhibition, hits mostly inhibitors | 3.5% of 310,000 active | AID 1490;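 note: the enzyme is Sfp with the accession as filed and its product quenches rhodamine fluorescence; 0% = enzyme reaction without inhibitor and -100% = no enzyme wells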
#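 Compounds were incubated with enzyme (final 15 nM) for 15 min at room temperature before substrate addition started the reaction. Fluorescence at 525 nm excitation, 598 nm emission was recorded immediately and after 30 minutes.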
# G9a block: blocks human histone lysine methyltransferase G9a; 8.8% of 350,000 active; Q96KQ7; G9a H3K9 monomethylation, AlphaScreen, 2 h; Potency, µM (highest dose often 102 µM), without a hit: at the highest dose activity, negative = inhibition, actives largely listed as inhibitors; note: % is set by controls: 0 for no effect and ±100 for the full control effect; nearly all actives have a fitted effect of over 75% in size
# Target sequence (Q96KQ7 913-1193 limits assumed): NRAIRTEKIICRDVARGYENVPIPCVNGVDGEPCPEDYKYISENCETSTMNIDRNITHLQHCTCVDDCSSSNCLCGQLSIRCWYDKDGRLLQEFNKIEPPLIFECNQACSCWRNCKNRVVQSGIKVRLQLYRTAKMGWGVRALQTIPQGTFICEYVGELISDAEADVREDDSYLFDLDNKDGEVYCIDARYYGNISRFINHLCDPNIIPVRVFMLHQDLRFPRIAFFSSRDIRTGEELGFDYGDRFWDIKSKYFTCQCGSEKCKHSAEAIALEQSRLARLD
#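 G9a (20 nM) preincubated 15 min RT with compounds, then 500 nM biotinylated H3K9 peptide and 20 uM SAM added; 2 h RT reaction. Monomethyl-H3K9 product detected by AlphaScreen with anti-H3K9me1 antibody, streptavidin donor and anti-rabbit IgG acceptor beads.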
# Active calls of the source: *; ? = inconclusive; . = not tested or not shown; ! = not active in a repeat; [ ] = remark or other dose. Rows were chosen to be rich in hits. Some 12% of all compounds tested hit in one or more screens of this group. Calls come from the whole dose curve; as a rule, active = well fitted curve in the direction sought with a large enough effect; inconclusive = small, poorly fitted or top-dose-only effect, or another doubt; inactive = no such curve, though single readings can be large; an effect the other way counts as inactive or inconclusive. Potency is the fitted concentration of half-maximal effect.
SMILES,JMJD2A Tudor inh,HP1b chromo inh,L3MBTL1 inh,BAZ2B block,Sfp PPTase inh,G9a block
CC(C)c1ccc(N2C(=O)CC(Sc3nc4ccccc4o3)C2=O)cc1 (stereo unspecified),-15%,57%,-6%,0%,?,45µM*
Cc1cc(=O)[nH]c(/N=C(\N)Nc2ccc3c(c2)OCCO3)n1,-8%,-18%,?,-24%,-16%,22µM*
COc1ccc(N2CCN(C(=O)c3cc4c(=O)n(Cc5cccs5)ccc4nc3C)CC2)cc1,?,-6%,.,50µM*,.,?
COc1ccc(C(CC(=O)N2CCCCC2)c2c(OC)cc(OC)c3c(-c4ccccc4)cc(=O)oc23)cc1 (stereo unspecified),50µM*,-17%,.,45µM*,-11%,-2%[12.7 µM]
N#Cc1c(-c2ccccc2)cc(-c2ccccc2)nc1SCC(=O)Nc1ccc(Cl)cc1,7%,43%,.,12%,.,?
Cc1ccc(-c2n[nH]c(=S)n2C)cc1Cl,3.2µM*,-32%,-10%,0%,?,?
CCc1ccc(CN2C(=O)c3ccccc3C2C(=O)NCCc2ccc(OC)c(OC)c2)cc1 (stereo unspecified),-18%,-14%,.,-3%,.,0%[59 µM]
CC(=O)C1=C(O)C(=O)N(c2ccc(Br)cn2)C1c1ccc(Br)cc1 (stereo unspecified),22µM*,-13%,0%,?,?,56µM*
NC(=O)c1c(NC(=O)CN2C(=O)CCC2=O)sc2c1CCCCC2,-12%,-3%,6%,-2%,?,16µM*
O=C1C(C=NCc2ccccn2)=C(O)c2ccccc21,-7%,21%,?,89µM*,-11%,4%
COCCNC(=O)c1cc(Br)ccc1Cl,-6%,28%,-10%,-7%,6%,2%[59 µM]
Cn1ncc2c(Nc3ccccc3Cl)nc(Nc3ccccc3Cl)nc21,-32%,-8%,8%,-7%,-7%,-3%[2.33 µM]
O=C(Cn1ncc2c([nH]c3ccccc32)c1=O)NCCCN1CCN(c2ccc(F)cc2)CC1,-10%,17%,.,-4%,.,-6%[59 µM]
OC(C#CCN1CCCCCC1)(c1ccccc1)c1cccnc1 (stereo unspecified),-10%,10%,-6%,-31%,-16%,18µM*
COc1ccccc1C(=O)NNC(=O)C(=O)Nc1ccc(C)cc1,-7%,18%,.,-2%,25%,10%
CS(=O)(=O)N1CCC2(CCCN(c3ccccn3)C2)CC1,.,.,.,.,20%,-5%[12.7 µM]
COc1cc(C(=O)N2CCCCCCC2)cc(OC)c1OC,.,.,.,.,10%,-3%[12.7 µM]
COc1cccc(C(c2sc3nc(-c4ccco4)nn3c2O)N2CCC(C)CC2)c1 (stereo unspecified),-27%,-7%,.,?,.,18µM*
COC(=O)c1cc(C(=O)OCC(=O)c2ccc3c(c2)NC(=O)CO3)cc([N+](=O)[O-])c1,-17%,17%,2%,-6%,.,50µM*
CCCN(CCC)C(=O)CC(c1ccccc1)c1ccco1 (stereo unspecified),-6%,33%,33%,-26%,45µM*,.
O=S(=O)(c1ccc(S(=O)(=O)N2CCC3(CC2)OCCO3)cc1)N1CCCC1,11%,16%,.,-17%,35%,6%
CN(C)CCN(C(=O)c1ccc(N2C(=O)CCC2=O)cc1)c1nc2cc3c(cc2s1)OCO3,-15%,18%,.,.,1%,40µM*
CC1CC(=O)c2c(cc3c(-c4c(O)cc(O)c5c(O)c6c(cc45)OC(C)CC6=O)c(O)cc(O)c3c2O)O1 (stereo unspecified),45µM*,?,0.63µM*,40µM*,30%,?
CCN(CC)c1ccc(C(=O)c2ccccc2C(=O)O)c(O)c1,-7%,40%,?,24%,10%,-10%[59 µM]
O=C1CSC2(CCN(CCCN3c4ccccc4Sc4ccc(Cl)cc43)CC2)N1,.,.,.,.,-14%,18µM*
COc1ccc(NC(=O)c2c(NCc3ccc(C)o3)sc3c2CCC(C)C3)cc1 (stereo unspecified),45µM*,-19%,.,-34%,.,8.9µM*
Clc1ccc(-c2noc(CN(Cc3ccccn3)CC3CCCO3)n2)cc1 (stereo unspecified),-25%,49%,-22%,-5%,?,-8%
N#CC1=C(N)C(C#N)(C#N)C(c2cccnc2)C2COCC=C12 (stereo unspecified),-9%[57.1 µM],64%,12%,17%,-12%,?

# Bioassay records from PubChem BioAssay.
